Eya2 inh = blocks the phosphatase activity of human Eya2; 330,000 tested, 0.006% active; Potency, µM (doses to about 76.9 µM), for inactives: at the top dose activity, negative = inhibition, actives largely listed as inhibitors; recombinant Eya2, OMFP fluorescence dephosphorylation (OMFP is methylfluorescein phosphate); O00167; further: potency means the concentration at half of the fitted maximal effect
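Eya2 (0.2 uM) preincubated 10 min at ambient with compound, then OMFP substrate added at 50 uM; 10 min reaction in 50 mM HEPES pH 7.5, 50 mM NaCl, 5 uM MgCl2, 0.05% BSA, 1 mM DTT. Fluorescence read at Ex 485/Em 525 nm.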
rTrxR1 inhibitor = rat TrxR1 inhibition; O89049; recombinant rTrxR1, NADPH fluorescence consumption, selenite substrate; Potency, µM (titrated, usually from 114 µM), for inactives: at the top dose activity change, negative = inhibition, actives largely listed as inhibitors; 390,000 tested, 1% active; AID 588453; further: potency means the concentration at half of the fitted maximal effect; nearly all actives have a fitted effect of over 65% in size
Target sequence (O89049 whole entry, looked up): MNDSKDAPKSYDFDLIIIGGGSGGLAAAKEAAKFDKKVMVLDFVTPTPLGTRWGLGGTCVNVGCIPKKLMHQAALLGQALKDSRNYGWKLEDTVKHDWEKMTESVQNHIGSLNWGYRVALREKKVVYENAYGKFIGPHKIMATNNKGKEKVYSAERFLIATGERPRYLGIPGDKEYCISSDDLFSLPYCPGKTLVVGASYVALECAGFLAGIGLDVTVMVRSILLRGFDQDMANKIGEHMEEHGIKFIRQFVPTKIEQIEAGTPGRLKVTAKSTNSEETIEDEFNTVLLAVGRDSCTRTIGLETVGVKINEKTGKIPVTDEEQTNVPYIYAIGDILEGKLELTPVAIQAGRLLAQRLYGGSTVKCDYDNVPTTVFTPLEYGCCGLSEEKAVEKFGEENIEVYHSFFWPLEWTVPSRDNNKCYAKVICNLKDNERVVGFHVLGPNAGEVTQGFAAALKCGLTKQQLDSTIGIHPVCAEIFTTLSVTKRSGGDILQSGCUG
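Rat TrxR1 (90 nM in the dispensed reagent) was pre-reduced with 400 uM NADPH for 5 min at room temperature, then incubated with compound for 15 min. After 400 uM selenite was added, NADPH fluorescence (Ex 340/Em 450 nm) was followed for 8 min.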
Coupling enz = coupling enzyme interference in Giardia aldolase counter-screen | AID 2472 | 290,000 tested, 0.67% active | coupling enzyme system counterscreen, AmpLite Red fluorescence | activity change, negative = inhibition, % at 58.2 µM, hits read low; in the data active means activity change below about -30%
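Final compound at 57.5 uM, incubated 10 min at RT with coupling enzyme reagent (glyceraldehyde-3-phosphate), then 20 min with substrate and AmpLite Red detection. Fluorescence read at 525/598 nm; tests interference with the coupling assay, not aldolase inhibition.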
mIDH1 inhibitor = human IDH1 R132H inhibition | IDH1-R132H enzyme, NADPH consumption, diaphorase/resazurin fluorescence | Potency, µM (doses to about 76.6 µM), without a hit: at the highest dose activity change, negative = inhibition, most hits filed as inhibitors | 390,000 tested, 0.093% active; further: potency means the concentration at half of the fitted maximal effect; nearly all actives have a fitted effect of over 65% in size
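IDH1-R132H (0.5 ug/mL) preincubated 30 min with compound, then NADPH (0.016 mM) and alpha-KG (2 mM) added; 80 min at RT, pH 7.5. Remaining NADPH coupled via diaphorase/resazurin to fluorescence (540/590 nm); concentration-response curves normalized to no-enzyme control.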
TrxR1 substrate = is turned over as a substrate by rat TrxR1. 390,000 tested, 0.01% active. purified TrxR1 substrate turnover, NADPH consumption readout. Potency, µM (top dose mostly 114 µM), for the others: at the top dose activity change, negative = substrate turnover; further: potency means the concentration at half of the fitted maximal effect; nearly all actives have a fitted effect of over 50% in size
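Rat TrxR1, dispensed at 90 nM, was prereduced with 400 uM NADPH (final) for 5 min at ~22 deg C, then incubated with compound 15 min before 400 uM selenite. A first-read NADPH fluorescence drop versus no-compound background flagged substrates.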
* hit, by the source's call; ? = inconclusive; / = no result shown; ! = not confirmed by another sample; [ ] = another dose, or the depositor's remark. Sampled rows, rich in hits. Any-hit rate of the full collection: about 1.5%. Unless noted, the call rests on the fitted dose curve; in most records, active means well fitted curve in the direction sought with a large enough effect; inconclusive means small, poorly fitted or top-dose-only effect, or another doubt; inactive means no such curve, though single readings can be large; an effect the other way counts as inactive or inconclusive. On the % scale 0 is the no-effect control and ±100 the full control effect.

SMILES	Eya2 inh	rTrxR1 inhibitor	Coupling enz	mIDH1 inhibitor	TrxR1 substrate
Cc1ccc2nc(/C(C#N)=C\c3ccc(N4CCOCC4)o3)[nH]c2c1	?	12.6µM*	0.0	3.0%	5.2%
CC[C@H](C)[C@H](NC(=O)[C@H](Cc1ccc(O)cc1)NC(=O)[C@@H]1CCCN1C(=O)[C@@H](N)CCCN=C(N)N)C(=O)N[C@@H](CC(C)C)C(=O)O	/	/	-0.1	/	/
Cc1cccc(Cl)c1OCCN1CCCC1	-0.2%	4.3%[57.1 µM]	-30.3*	7.3%	6.6%[57.1 µM]
O=C1C=CC(=Nc2ccc3c(c2)Cc2cc(F)ccc2-3)O1	/	3.16µM*	/	2.7%	6.0%
Cc1ccc(C(c2cc(Cl)c3cccnc3c2O)N2CCN(C)CC2)cc1 (centres undefined)	-2.8%	4.47µM*	-4.5	-2.3%	6.3%
N#CC1=C(N)Oc2c(ccc3cccnc23)C1c1cccnc1 (centres undefined)	-8.6%	50.1µM*	-0.5	1.9%	20.8%
O=C(CCOc1ccccc1)N(Cc1cccnc1)c1nc2ccc(F)cc2s1	/	7.08µM*	/	-1.3%	3.3%[57.1 µM]
Cc1ccc(NC(=S)c2ccncc2)c(C)c1	-2.3%	20µM*	-0.2	7.5%	6.5%
CN1CCN(C(c2ccc(C(F)(F)F)cc2)c2ccc3cccnc3c2O)CC1 (centres undefined)	-2.1%	6.31µM*	-1.4	-9.9%	-1.0%
COc1ccc(-c2nnc(C)c3nocc23)cc1	-7.4%	20µM*	-1.3	2.2%	-5.6%
O=C(c1ccc(Cl)cc1)N(Cc1ccco1)Cc1ccco1	/	-1.2%	/	16.8%	-8.4%
Cn1sc(=O)n(Cc2ccccc2)c1=O	/	/	-2.5	/	/
Cn1c(NNC(=O)/C=C/c2ccc3c(c2)OCO3)cc(=O)n(C)c1=O	10.3%	-20.1%	-37.1*	-5.7%	0.7%
O=C(O)c1cccc(S(=O)(=O)Nc2ccc([N+](=O)[O-])cc2O)c1	-5.4%	-0.6%	9.7	-1.8%	-8.6%
Cc1nc(N2CCN(Cc3ccccc3)CC2)c(C#N)c2c1COC(C)(C)C2	-1.5%	6.5%[57.1 µM]	-0.3	8.6%	-4.1%[57.1 µM]
C[N+]1(CC(=O)c2ccc(Cl)c(Cl)c2)CCOCC1	/	19.4%	/	/	2.7%
O=C(Nc1ccc(-c2nc3ncccc3o2)cc1)c1ccco1	9.6%	39.8µM*	-0.1	-2.3%	29.0%
COc1ccccc1/C=N/NC(=O)CCSc1ccccc1	-0.8%	29.8%	-33.3*	11.6%	6.1%
Cc1ccc(-c2cc(NC(=O)CCl)n(-c3ccccc3)n2)cc1	2.9%	35.5µM*	-10.8	5.3%	1.8%
COC(=O)c1ccccc1NC(=O)c1nc(S(=O)(=O)Cc2ccccc2)ncc1Cl	0.7%	8.91µM*	/	2.0%	7.8%
C/C(=C\c1cccc(Br)c1)C(=O)c1c(C)cc(C)[nH]c1=O	11.5%	6.4%	2.5	-4.4%	-5.0%
Cc1ccccc1Nc1cc(C)c2c(O)cccc2n1	-4.6%	7.2%	-3.0	10.6%	6.1%
COc1ccc(NC(=O)[C@@H]2[C@@H]3C(=O)N(C4CCCCC4)C(=O)[C@@H]3C3c4ccccc4C=CN32)cc1 (some centres undefined)	3.5%	0.6%[57.1 µM]	-30.6*	-6.4%	3.2%[57.1 µM]
O=C1CC(c2ccccc2)Sc2nc3ccccc3n21 (centres undefined)	13.7%	27.1%[57.1 µM]	0.6	4.4%	-13.6%[57.1 µM]
COc1cc(/C=C2\C(C)=C(C#N)c3nc(N)c(C#N)c(C)c32)ccc1OCC(=O)O	-1.4%	31.6µM*	-12.5	?	10.1%
SMILES	Eya2 inh	rTrxR1 inhibitor	Coupling enz	mIDH1 inhibitor	TrxR1 substrate
COc1ccc(C(=O)C(CN2CCCC2)c2ccccc2)cc1 (centres undefined)	2.2%	-31.4%	0.4	2.0%	-14.0%
COc1cc2nc(N3CCN(C(=O)C4CCCO4)CC3)nc(N)c2cc1OC (centres undefined)	3.3%	53.2%[57.1 µM]	-49.7*!	15.7%	323.3%[57.1 µM]
COc1ccc[n+](CC(=O)c2ccc(F)cc2)c1	/	14.2%	/	/	-2.3%
CCN1C(=O)C(=O)c2cc(C)ccc21	10.0%	11.1%[57.1 µM]	/	5.3%	10.7%[57.1 µM]
O=c1ccc(-c2nc3ccccc3n2Cc2ccc(Cl)cc2)c[nH]1	-14.2%	24.6%[57.1 µM]	0.5	-0.2%	-13.9%[57.1 µM]
Cc1cccc2cc(C(c3nnnn3CC3CCCO3)N3CCc4ccccc4C3)c(=O)[nH]c12 (centres undefined)	-21.5%	?	-43.6*	3.0%	4.0%
Cn1nnnc1Sc1ncnc2scc(-c3cccs3)c12	-19.6%	44.7µM*	/	/	0.1%
Cc1cccc(NC2=C(NC(=O)c3ccccc3)C(=O)c3ccccc3C2=O)c1	-18.2%	?	-41.0*	9.4%	-21.7%
Cc1nnc(SCC2=C(C(=O)O)N3C(=O)C(NC(=O)COc4ccccc4)C3SC2)s1 (centres undefined)	-21.4%	7.94µM*	/	-2.5%	-0.2%[57.1 µM]
O=c1ncccn1[C@@H]1O[C@H](CO)[C@@H](O)[C@H]1O	/	/	-0.4	/	/
NC(CSSCC(N)C(=O)O)C(=O)O (centres undefined)	/	/	-8.7	/	/
Cc1ccccc1OCC(=O)NCC(=O)OCC(=O)c1ccc2c(c1)CCCC2	/	31.3%[0.0914 µM]	/	/	-2.3%
CCCCN(CCCC)c1ccc(C=Nc2ccc(/C=C/c3ccnc4ccccc34)cc2)cc1C	/	-11.6%	/	/	-12.1%
CN1[C@@H]2CC(OC(=O)[C@H](CO)c3ccccc3)C[C@@H]1[C@H]1O[C@H]12 (some centres undefined)	/	/	-0.2	/	/
c1cncc(-c2nnc(-c3cccnc3)nn2)c1	1.0%	13.4%[57.1 µM]	-40.5*	18.1%	-20.5%
O=C(CCN1CCCCC1)c1ccc2c(c1)OCCO2	17.9%	0.316µM*	3.9	1.6%	21.0%
COc1ccc2cc(CN(CCc3ccccc3)Cc3nnnn3CC3CCCO3)c(=O)[nH]c2c1 (centres undefined)	-8.3%	?	-0.8	12.6%	4.3%
COc1ccc(C)c2sc(NC(=O)CCS(=O)(=O)c3ccccc3)nc12	3.8%	39.8µM*	-0.6	11.0%	1.6%
COc1ccccc1S(=O)Cc1ccc(C(=O)NCCc2ccc(Cl)cc2)o1 (centres undefined)	-13.2%	17.8µM*	3.9	13.7%	1.8%
CC(C)c1onc(-c2c(Cl)cccc2Cl)c1COc1ccc(/C=C/c2cccc(C(=O)O)c2)c(Cl)c1	/	/	11.6	/	/
O=C(O)COc1ccc2c(c1)O/C(=C\c1ccco1)C2=O	7.7%	44.7µM*	3.3	2.5%	-1.2%
On1c2c(c3c4nonc4ccc31)CCCC2	1.5%	/	-59.5*	/	/
COc1ccc(N(Cc2ccccc2)C(=O)c2nc(S(C)(=O)=O)ncc2Cl)cc1	/	1µM*	/	-0.9%	7.2%
COc1ccc(-c2c(C3C4C=CCCC4(C)C(=O)N3Cc3ccccc3)ccc3ccccc23)cc1 (centres undefined)	/	14.1%	0.1	/	0.3%
CC(C)(C)c1ccc(OCC(=O)NCc2ccco2)c(Br)c1	-24.4%	11.2µM*	0.3	10.9%	-2.3%
O=C(CC(=O)c1ccccc1)Nc1cccc([N+](=O)[O-])c1	/	/	/	11.7%	/
CC(C)(C=O)C1=CC(=O)c2ccccc2C1=O	0.8%	44.7µM*	-63.2*	16.4%	11.8%
OC[C@H]1OC(O)[C@H](O)[C@@H](O)[C@@H]1O (some centres undefined)	/	/	-0.7	/	/
